Source: ChEMBL document CHEMBL1157539, “Thousands of chemical starting points for antimalarial lead identification” (Nature, 2010)

Columns and labels:
Assay type in all cases: functional
Plasmodium falciparum [1] = experiment: GSK_TCMDC: Inhibition of Plasmodium falciparum 3D7 in whole red blood cells, using parasite LDH activity as an index of growth. Test compounds present at 2uM
Plasmodium falciparum [2] = experiment: GSK_TCMDC: Inhibition of Plasmodium falciparum Dd2 in whole red blood cells, using parasite LDH activity as an index of growth. Test compounds present at 2uM
HepG2 = experiment: GSK_TCMDC: Percent inhibition of human HepG2 cell line. Test compounds present at 10uM.

Row | Compound | Inhibition (Plasmodium falciparum [1]) [%] | Inhibition (Plasmodium falciparum [2]) [%] | Inhibition (HepG2) [%]
1 | CC(C)c1ccc(CN2CCC(CNC(=O)c3cc(-c4cccc(Cl)c4)cs3)C2)cc1.O=C(O)C(F)(F)F (stereo not drawn) | 99 | 43 | 42
2 | COCc1ccc(CN2CCC(C(=O)Nc3ccc(-c4nc5ccccc5[nH]4)cc3)CC2)o1 | 97 | 13 | 13
3 | O=C(Nc1nc(-c2ccccn2)cs1)c1ccc(S(=O)(=O)N2CCc3ccccc32)cc1 | 89 | 15 | 47
4 | Cc1ccc(NC(=O)NC2CCN(c3ccnc4ccccc34)C2)cc1.O=C(O)C(F)(F)F (stereo not drawn) | 99 | 48 | 7
5 | OCCCCCCNc1nc(NCc2ccccc2-c2ccc(C(F)(F)F)cc2)nc(N2CCNCC2)n1 | 89 | 16 | 13
6 | Cn1cnc(CCNC(=O)c2ccc(-c3cccc(-c4nc5ccccc5[nH]4)c3)cc2)c1 | 93 | 14 | 1
7 | Cc1nc(-c2cccc(Nc3nccc(NCC(O)c4cccc(C(F)(F)F)c4)n3)c2)cs1 (stereo not drawn) | 100 | 99 | 14
8 | Cc1ccccc1C1CCN(C2CCC(NC(=O)c3ccc(-c4ccccn4)s3)CC2)CC1 (stereo not drawn) | 87 | 17 | 32
9 | CN1CCc2ccc(NC(=O)Nc3cccc(C(=O)c4ccccc4)c3)cc2C1 | 83 | 16 | 11
10 | Cc1cc(NC(=O)Nc2cccc(C#N)c2)c2ccccc2n1 | 100 | 82 | 17
11 | Cc1ccc(/C=C2/SC(=Nc3ccccc3)NC2=O)c(C)c1 | 93 | 90 | 1
12 | CN(C)Cc1ccc(-c2ccc3c(Nc4ccc(Oc5ccccn5)cc4)ccnc3c2)o1 | 100 | 100 | 18
13 | CCNCc1ccc(-c2cccc(-c3nc4ccccc4[nH]3)c2)cc1.O=C(O)C(F)(F)F | 100 | 18 | 26
14 | COc1ccc2ncc(Cl)c(CCN3CCC(NCc4ccc5c(n4)NC(=O)CO5)CC3)c2c1.Cl | 92 | 26 | 25
15 | O=C(O)C(F)(F)F.OCCN1CCN(Cc2ccc(-c3ccc(-c4nc5ccccc5[nH]4)cc3)cc2)CC1 | 100 | 58 | 6
16 | CCCc1ccc(-c2csc(NC(=O)c3ccc([N+](=O)[O-])o3)n2)cc1 | 85 | 13 | 72
17 | C=CC[C@H](NC(=O)c1ccc(NS(=O)(=O)c2ccc3nc(N)[nH]c(=O)c3c2)cc1)C(=O)OCCCC | 97 | 2 | 61
18 | CC1(C)Cc2c(oc3ncn(CCn4cnc5oc6c(c5c4=N)CC(C)(C)SC6)c(=N)c23)CS1 | 98 | 93 | 0
19 | FC(F)(F)c1ccc(Nc2nnnc3ccccc23)cc1 | 90 | 82 | 3
20 | O=C(c1ccc(F)c2ccccc12)N1CCc2cc3nccc(N4CCN5CCC[C@H]5C4)c3cc21 | 90 | 54 | 0
21 | COc1ccc(CN2CCC(CN3CC4(OC3=O)c3ccccc3-c3ccccc34)C2)c(O)c1 (stereo not drawn) | 100 | 79 | 22

Row | Compound | Inhibition (Plasmodium falciparum [1]) [%] | Inhibition (Plasmodium falciparum [2]) [%] | Inhibition (HepG2) [%]
22 | COc1ccc(NC(=O)c2ccc(OCCCCCCCOc3ccc(C(=O)Nc4ccc(OC)c(N5CCN(C)CC5)c4)cc3)cc2)cc1N1CCN(C)CC1.O=C(O)C(=O)O | 96 | 91 | 98
23 | Cc1cc(=NN=Cc2cccc(Cl)c2)c2cc(F)ccc2[nH]1 | 100 | 100 | 1
24 | O=C(Nc1ccc(OC(F)(F)F)cc1)NC1CCN(c2ccnc3ccccc23)CC1.O=C(O)C(F)(F)F | 100 | 40 | 40
25 | COc1ccc(CN2CCN(CCCCNC(=O)c3ccc(NC(=O)c4ccc(Cl)cc4)cc3)CC2)c(OC)c1 | 94 | 0 | 25
26 | COc1ccc(-c2ccc(NC(=O)c3ccccc3)cc2)cc1CN1CCCN(C)CC1.O=C(O)C(F)(F)F | 92 | 17 | 24
27 | Cc1[nH]c(C)c(-c2ccc(-c3cccc(Cl)c3)nc2)c(=O)c1Cl | 97 | 97 | 15
28 | CC(C)(CN)c1nc(-c2ccc(Cl)c(O)c2)c(-c2ccnc(N)n2)[nH]1 | 95 | 95 | 34
29 | C=CCn1c(=N)n(CC(O)c2ccc(Cl)c(Cl)c2)c2ccccc21.Cl (stereo not drawn) | 91 | 80 | 15
30 | Cc1cc(N2CCCCC2)nc2ccc(NC(=O)c3cc(=O)c4ccccc4o3)cc12 | 98 | 19 | 15
31 | O=C(/C=C/c1ccc(Cl)c(Cl)c1)NCCCCCN1CCCN(C(=O)Nc2cc(Cl)nc(Cl)c2)CC1 | 100 | 3 | 8
32 | Nc1ccnc(N2CCC(CCOc3ccnc4cc(Cl)ccc34)CC2)c1.O=C(O)C(F)(F)F | 100 | 99 | 34
33 | O=C(O)C(F)(F)F.OCC1CCN(Cc2ccc(-c3cccc(-c4nc5cc(F)ccc5[nH]4)c3)cc2)CC1 | 100 | 25 | 14
34 | FC(F)(F)c1ccc2[nH]ccc(=NN=Cc3ccc(Cl)cc3)c2c1 | 100 | 53 | 5
35 | CCCNCc1ccc(-c2ccc(CN(C(=O)c3nn(-c4ccccc4)nc3C)C3CC3)cc2)nc1.O=C(O)C(F)(F)F | 100 | 0 | 23
36 | COc1ccc2nc(-c3cccc(C)n3)nc(Nc3ccncc3)c2c1 | 100 | 42 | 0
37 | COc1ccc2c(=NN=Cc3cccc(F)c3)cc(C)[nH]c2c1 | 100 | 100 | 17
38 | Cc1cc(C)c(-c2n[nH]c3c2C(c2cccc(Cl)c2)N(Cc2ccco2)C3=O)c(O)c1 (stereo not drawn) | 96 | 89 | 0
39 | CCN(CC)c1nc(N)c2c(N)nc3c(c2c1C#N)C(=O)CN3Cc1ccccc1 | 96 | 96 | 26
40 | O=C(Nc1cccc(Cl)c1)c1cnc(N2CCN(c3ccncc3)CC2)c(Cl)c1.O=C(O)C(F)(F)F | 100 | 97 | 54
41 | O=C(Nc1ccc(-c2cccc(-c3nc4cc(C(F)(F)F)ccc4[nH]3)c2)cc1)Nc1ccc(Cl)c(Cl)c1 | 98 | 23 | 42
42 | Cc1ccc(O)cc1Nc1ccnc2cc(-c3ccncc3)ccc12.Cl | 100 | 84 | 16

Row | Compound | Inhibition (Plasmodium falciparum [1]) [%] | Inhibition (Plasmodium falciparum [2]) [%] | Inhibition (HepG2) [%]
43 | O=C(NCc1cccc(Cl)c1)c1ccc(CNC2CCN(Cc3ccccc3)CC2)cc1.O=C(O)C(F)(F)F | 100 | 50 | 13
44 | COc1ccc2ncc(F)c(CCN3CCC(CNCc4cccc5c4OCO5)CC3)c2n1.Cl | 93 | 37 | 39
45 | COC(=O)CNC(c1ccccc1)c1cc(Br)ccc1NC(=O)c1ccccc1Br (stereo not drawn) | 99 | 77 | 10
46 | O=C(Nc1ccc2c(c1)OCO2)NC1CCN(c2ccnc(Nc3ccc(F)cc3)n2)C1 (stereo not drawn) | 100 | 89 | 5
47 | COc1ccc(S(=O)(=O)NC2CCN(c3cc(C)nc(Nc4cccc(C#N)c4)n3)CC2)cc1.O=C(O)C(F)(F)F | 88 | 55 | 9
48 | O=C(Nc1ccc(Br)cc1)c1cc(Br)ccc1NS(=O)(=O)c1ccc(C(F)(F)F)cc1 | 100 | 56 | 53
49 | Cc1cccc2nc(C(=O)Nc3nc(CN4CCC(C)CC4)cs3)cn12 | 94 | 80 | 0
50 | Cl.NC1=NC(CCc2ccccc2)N(c2ccc(Cl)cc2)C(N)=N1 (stereo not drawn) | 94 | 20 | 2
51 | O=C(Nc1ccccc1)N(Cc1cccc(-c2cccc(CNCCc3ccccc3)c2)c1)C1CCN(Cc2ccccc2)CC1.O=C(O)C(F)(F)F | 100 | 87 | 100
52 | CCc1ccc(NC(=O)N(CCCn2ccnc2)Cc2csc(-c3ccc(CNCc4ccccc4)cc3)n2)cc1.O=C(O)C(F)(F)F | 100 | 39 | 9
53 | Cc1ccc(C(CC(=O)Nc2nccs2)c2ccc(OC(C)C)cc2)cc1 (stereo not drawn) | 94 | 90 | 5
54 | Cl.FC(F)(F)c1ccc(COc2cc(Cl)ccc2Cn2ccnc2)cc1 | 95 | 0 | 13
55 | CCCOc1ccc2ccccc2c1CNCCCCCCNCc1c(OCCC)ccc2ccccc12.CS(=O)(=O)O | 94 | 90 | 100
56 | N#Cc1ccc(N2CCN(Cc3cccc(-c4ccc(-c5nc6ccccc6[nH]5)cc4)c3)CC2)nc1.O=C(O)C(F)(F)F | 89 | 40 | 45
57 | FC(F)(F)c1ccc(CNC2CCN(CC3CCCCC3)CC2)cc1.O=C(O)C(F)(F)F | 87 | 5 | 4
58 | Cc1ccc(CN2CCCN(Cc3cccc(C(=O)Nc4ccc(C(C)(C)C)cc4)c3)CC2)s1.O=C(O)C(F)(F)F | 85 | 4 | 31
59 | COc1ccc2nccc([C@@H](O)CN3CCC(NC(=O)/C=C/c4ccc5ccccc5n4)CC3)c2c1 | 91 | 9 | 12
60 | O=c1cc(NCCCNCc2cccc(Oc3ccccc3)c2)[nH]c2ccccc12 | 93 | 67 | 0
61 | CC(C)(C)c1ccc(CN2CCC(CNC(=O)c3cc(-c4cccc(Cl)c4)cs3)C2)cc1.O=C(O)C(F)(F)F (stereo not drawn) | 100 | 83 | 44
